Screens as filed in PubChem BioAssay.
APP 5UTR inh: APP translation inhibition; SH-SY5Y APP 5'UTR-luciferase reporter, luminescence; inhibition, % at 2 µM; actives 0.82% (n = 190,000);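 active means inhibition above a set limit, derived from the sample mean plus 3 SD, cut at about 45% in these data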
NF-kB expr up: NF-kB expression increase, human neuronal cells. fold change at 12.5 µM. AID 1239. NF-kB reporter expression; active compounds read high. actives 1.6% (n = 190,000); in the data active means fold change above about 3.3
Hsp70 act: transcriptional activators of Hsp70. HeLa Hsp70 promoter luciferase reporter, luminescence; scaled: vehicle 0, proteasome-inhibitor control 100%. activation, % at 10 µM. actives 0.04% (n = 200,000);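 active means activation above the mean across all tested compounds plus 3 SD, cutoff set per campaign, cut at about 5.5% in these data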
STAT1 activator: activators of IFN-gamma induced STAT1 signaling; NIH 3T3 STAT1-luciferase reporter, luminescence; 100% = IFN-gamma alone, no compound; activation (% of control), % at 5.5 µM; actives 2.6% (n = 200,000); AID 932;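 active means activation above the screen-wide mean activation plus 3 SD, cut at about 130% in these data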
APP 5'UTR act: APP 5'UTR luciferase reporter activation; SH-SY5Y APP 5'UTR luciferase reporter, luminescence; zero percent = DMSO vehicle wells; activation, % at 2 µM; actives 1% (n = 190,000); AID 1276;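 active means activation above a set limit, based on mean plus 3 SD of controls, cut at about 140% in these data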
Wee1 stabilizer: blocks degradation of human Wee1 kinase; actives 1.2% (n = 220,000); P30291; HeLa Luc-Wee1K328M stability, luciferase luminescence; 100% = proteasome inhibitor MG132 effect; reporter increase, % at 5 µM;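 active means activation above the mean of all tested compounds plus 3 SD, set per screening run, cut at about 8.8% in these data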;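 further: cells exposed to compound for 20 h before luminescence read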
Target sequence (P30291 whole entry K328M): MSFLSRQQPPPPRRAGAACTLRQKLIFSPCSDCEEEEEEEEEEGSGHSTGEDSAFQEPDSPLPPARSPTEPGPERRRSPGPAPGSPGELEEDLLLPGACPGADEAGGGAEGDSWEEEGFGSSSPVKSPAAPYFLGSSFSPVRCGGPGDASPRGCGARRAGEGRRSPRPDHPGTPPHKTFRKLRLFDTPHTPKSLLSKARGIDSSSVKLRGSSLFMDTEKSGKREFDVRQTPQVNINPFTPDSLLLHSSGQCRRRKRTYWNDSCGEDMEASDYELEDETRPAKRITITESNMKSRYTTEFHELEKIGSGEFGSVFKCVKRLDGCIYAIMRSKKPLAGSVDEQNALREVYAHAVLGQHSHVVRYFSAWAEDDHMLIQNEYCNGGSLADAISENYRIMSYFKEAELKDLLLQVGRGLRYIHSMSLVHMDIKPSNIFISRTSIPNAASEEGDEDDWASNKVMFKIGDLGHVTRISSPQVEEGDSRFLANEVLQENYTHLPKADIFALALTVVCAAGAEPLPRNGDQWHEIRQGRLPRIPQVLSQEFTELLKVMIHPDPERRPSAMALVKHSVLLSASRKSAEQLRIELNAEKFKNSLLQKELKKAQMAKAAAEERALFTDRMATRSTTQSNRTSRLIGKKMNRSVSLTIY
Hits are given with their value; i = inactive; nt = no result shown. A selection: hits, their analogues and other compounds. The true share with any hit is near 4.8%.

SMILES | APP 5UTR inh | NF-kB expr up | Hsp70 act | STAT1 activator | APP 5'UTR act | Wee1 stabilizer
CCS(=O)(=O)Nc1cc(-c2nc3cccnc3s2)ccc1C | i | i | i | 135 | i | i
CCC(C)NC(=O)C1CC(c2ccc(OC)cc2)=NO1 (centres undefined) | i | i | i | i | i | i
Oc1ccc(-c2csc(Nc3ncccn3)n2)cc1 | i | 9.1 | i | 146 | 173 | i
CCN(CC)c1nc(-c2cccc(OC)c2O)nc2ccccc12 | 52 | i | i | i | i | i
Fc1ccc(-c2cnn3c(-c4ccncc4)ccnc23)cc1 | i | 6.4 | i | 148 | 199 | i
Cc1cccc(Nc2ncc3c(n2)CC(C)CC3=O)c1 (centres undefined) | i | i | i | 135.4 | i | i
O=C1C(C=NCCN2CCOCC2)=C(O)c2ccccc21 | i | i | i | 133 | i | i
Cc1ccc2nc(-c3cc(-c4ccccc4)no3)cn2c1 | nt | nt | nt | nt | nt | i
CC(=O)c1ccc(NC(=O)Oc2ccccc2)cc1 | nt | i | i | i | nt | i
CC(C)C(NS(=O)(=O)c1cccc2nsnc12)C(=O)NCCC1=CCCCC1 (centres undefined) | i | i | i | i | i | i
CCC(CC)c1nnc(NC(=O)Cc2cccs2)s1 | i | i | i | i | i | i
O=C(NCCN1C(=O)C2C3C=CC(C3)C2C1=O)Nc1cccnc1 (centres undefined) | i | i | i | i | i | i
COc1cccc(C(=O)CSc2nnc(CNS(=O)(=O)c3ccc(C)cc3)n2C)c1 | i | i | i | i | i | 9.7
O=C(Nc1ccc(Cl)c(Cl)c1)C1CC(=O)N(c2ccc(Br)cc2)C1 (centres undefined) | i | i | i | i | i | i
COC(=O)c1ccc(C)c(NS(=O)(=O)c2ccc(OC)cc2)c1 | 94 | 4 | i | i | i | i
c1ccc(Sc2ncnc3c2oc2ccccc23)nc1 | i | i | i | 132 | i | i
CCC(=O)Nc1sccc1C(=O)OC | i | i | i | i | i | i
CCN(CC)c1c([N+](=O)[O-])c(=O)n(C)c2ccccc12 | i | i | i | i | i | i
COC(=O)c1ccc(/C=N/NC(=O)c2ccccc2Cl)cc1 | i | i | i | i | i | i
COc1ccc(C(=O)Nc2ccc(N3CCOCC3)cc2)cc1OC | i | i | i | i | i | i
COc1ccc(OC)c(/C=C/C(=O)N(C)CC(=O)Nc2cc(C)ccc2C)c1 | 66 | i | i | i | i | i
COc1ccc(CNC(=O)c2ccc(=O)oc2)cc1OC | i | i | i | i | i | 9.4
Cc1ccc(NC(=O)Nc2c(Cl)cccc2Cl)cn1 | nt | nt | nt | nt | nt | i
CC(=O)N(/C=C1\SC(=S)N(c2ccccc2)C1=O)c1ccccc1 | nt | nt | nt | nt | nt | 10
C/C(=N/NC(=O)c1ccoc1C)c1ccc(NC(=O)c2ccncc2)cc1 | i | i | i | 143 | i | i
SMILES | APP 5UTR inh | NF-kB expr up | Hsp70 act | STAT1 activator | APP 5'UTR act | Wee1 stabilizer
COCC(=O)Nc1cc(C(=O)NCCc2ccccc2)ccc1Cl | i | i | i | 145 | i | i
CCOc1ccc(CCNC(=O)C2=C(C)C(=O)OC23CCC(C)CC3)cc1 (centres undefined) | i | i | i | i | i | i
COc1ccc(NC(=O)c2cccnc2Nc2ccc(OC)cc2)cc1 | i | i | i | i | i | i
CCc1ccccc1NC(=S)N1N=CCC1c1ccccc1 (centres undefined) | i | i | i | i | i | 8.8
COc1cc(NS(=O)(=O)c2ccc(OC)c(C)c2C)c(OC)cc1Cl | 65 | i | i | i | i | i
COc1ccc(CC(=O)NCc2ccc3c(c2)cc(C)n3C)cc1OC | i | i | i | i | i | i
Cc1occc1C(=O)Nc1nccs1 | i | i | i | i | i | i
O=C(c1cc2sccc2n1Cc1ccc(F)cc1)N1CCCc2ccccc21 | 58 | i | i | i | i | i
Cc1ccc(C)c(NC(=S)c2ccc3ccccc3n2)c1 | i | i | i | 129 | i | i
Cc1ccc(C(=O)CSc2nnc(-c3c[nH]c4ccccc34)o2)cc1 | i | i | i | i | i | i
CN(C)/C=C1\N=C(c2ccccc2)OC1=O | i | i | i | i | i | i
C[C@]12CC[C@@H]3c4ccc(O)cc4[C@@H](O)C[C@H]3[C@@H]1CC[C@@H]2O | i | i | i | i | i | i
O=C(CCSc1ccccn1)Nc1ccc(Br)cc1 | i | 3.4 | i | 140 | i | i
Cc1ccc(S(=O)(=O)NCc2n[nH]c(=S)n2C)cc1 | i | i | i | i | i | i
Cc1ccc(NC(=O)c2ccc(OC(=S)N3CCOCC3)cc2)cc1 | i | i | i | 131 | i | i
COc1ccc(OC)c(C2C3=C(COC3=O)Nc3cc4c(cc32)OCO4)c1 (centres undefined) | 95 | i | i | i | i | i
